This note sets out measurements from PubChem BioAssay (Tox21).

The nature of assay [1]: qHTS assay for small molecule agonists of the p53 signaling pathway (AID 651631; calls by dose curve; further: nearly all actives have a fitted effect of over 15% in size). An outline of the steps: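 p53RE-bla HCT-116 cells; compounds 16 h, 37 °C; LiveBLAzer B/G FRET substrate 2 h RT; fluorescence intensity read-out, qHTS format.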
Assay [2] can be described thus: qHTS assay for small molecules that induce genotoxicity in human embryonic kidney cells expressing luciferase-tagged ATAD5 (AID 651632). Further: nearly all actives have a fitted effect of over 15% in size. An outline of the steps:
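A rise in luciferase signal from ATAD5-tagged HEK293T cells marks genetic stress. Cells were exposed to compounds for 16 hr at 37C, 5% CO2, then luciferase was quantified after a 30 min room-temperature incubation with Amplite.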

The nature of assay [3]: qHTS assay for small molecule agonists of the p53 signaling pathway - cell viability (AID 651633; calls by dose curve;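 further: p53RE-bla HCT reporter cells with a stable beta-lactamase p53 reporter; series mostly up to about 83 µM; nearly all actives have a fitted effect of over 30% in size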). Put shortly:
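p53RE-bla cells, seeded at 4,000 per well and rested 5 h at 37 C/5% CO2, received compounds in DMSO for 16 h at 37 C. CellTiter-Glo was then added, and luminescence was read after 30 min at room temperature to gauge cytotoxicity.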

Assay [4] can be described thus: qHTS assay for small molecules that induce genotoxicity in human embryonic kidney cells expressing luciferase-tagged ATAD5 - cell viability (AID 651634; calls by dose curve; further: nearly all actives have a fitted effect of over 25% in size; further: potency means the concentration at half of the fitted maximal effect). An outline of the steps:
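Cytotoxicity counter-readout: after 15.5 hr compound treatment at 37C, live-cell protease activity in ATAD5-luciferase HEK293T cells measured by CellTiter-Fluor fluorescence, 30 min development at 37C.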

The nature of assay [5]: qHTS assay to test for compound auto fluorescence at 535 nm (green) in HepG2 cells (AID 720675).
Assay [6] is described as follows: qHTS assay to test for compound auto fluorescence at 460 nm (blue) in HEK293 cells (AID 720678). An outline of the steps: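 Cells were seeded and left to adhere for 4-5 hr at 37C. Compounds were then pin-transferred. After an overnight incubation at 37C under 5% CO2, intrinsic fluorescence at 405/460 nm was measured and referenced to triamterene.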
The nature of assay [7]: qHTS assay to test for compound auto fluorescence at 590 nm (red) in HEK293 cells (AID 720679). An outline of the steps:
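Each well held 2,000 HEK293 cells in medium containing 10% dialyzed FBS. Following 4-5 hr attachment at 37C, 23 nL test compound or DMSO was added; plates sat overnight, and red fluorescence (540/590nm) was recorded.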

A short description of assay [8]: qHTS assay for small molecule disruptors of the mitochondrial membrane potential - cell viability (AID 720634; calls by dose curve;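 further: human HepG2 liver cancer cells; series mostly up to about 83 µM; nearly all actives have a fitted effect of over 20% in size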). Put shortly:
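Cytotoxicity was quantified from ATP content by CellTiter-Glo luminescence in the same wells as the MMP dye read-out. HepG2 (2,000 cells/well) were plated overnight and exposed to compounds for 1 hr at 37 C.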

The nature of assay [9]: qHTS assay to test for compound auto fluorescence at 590 nm (red) in HepG2 cells (AID 720674). An outline of the steps:
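Intrinsic compound fluorescence in the red window (Ex/Em 540/590 nm) is measured in attached HepG2 cells exposed for 1 hr, DMSO vehicle as baseline, benchmarked to Rose Bengal sodium.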

A short description of assay [10]: qHTS assay for small molecule disruptors of the mitochondrial membrane potential (AID 720635). Put shortly: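 HepG2 cells (2,000/well) attached overnight at 37C, then took compound for 1 hr at 37C, 5% CO2. Mito-MPS dye was added for 30 min; fluorescence was read at 490/535 nm (monomers) and 540/590 nm (aggregates).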

Structures are written as SMILES. Values without a mark were called inactive. Inconclusive results are not listed. Calls of active or inactive are those of the source. Unless noted, the call rests on the fitted dose curve; in most records, active means well fitted curve in the direction sought with a large enough effect in the repeat runs; inconclusive means weak or mixed curves; inactive means no such curve, though single readings can be large; an effect the other way counts as inactive or inconclusive.

On to `CC(C)(C)NCC(O)COc1ccc(NC(=O)NC2CCCCC2)cc1` (configuration not stated), for which the Potency entry in assay [1], in [2], in assay [3], in [4] and in assay [6] was “inactive” throughout. Also, the outcome in assay [5] and in [7] was inactive.

Take `O=C(O)COCC(=O)O`: the Potency entry in [1], in assay [2], in assay [3], in assay [4], in [8] and in assay [6] was “inactive” each time. In addition, the result in [9], in assay [5] and in assay [7] was inactive.

Take `COC(=O)Cc1cccc2ccccc12`: the Potency result in assay [1], in assay [2], in [3], in [4], in assay [8] and in assay [6] was “inactive” throughout. Besides, the compound was called inactive in assay [9], in assay [5] and in [7].

Turning to `C=CC(O)CCCCC` (configuration not stated), the Potency result in assay [1], in assay [2], in assay [3], in assay [4] and in [6] was “inactive” each time. Besides, the compound was classed as inactive in [9], in assay [5] and in assay [7].

On to `CC(O)C(C)O` (configuration not stated), for which the Potency entry in assay [1], in assay [2], in assay [3], in [8], in assay [10] and in [6] was “inactive” each time. In addition, the outcome in assay [9], in assay [5] and in [7] was inactive.

For the compound `CCc1ccc(C(=O)C(C)CN2CCCCC2)cc1` (configuration not stated), the Potency entry in [1], in assay [2], in [3], in assay [8], in assay [10] and in assay [6] was “inactive” in each case. Also, the result in [9], in [5] and in assay [7] was inactive.

Regarding `Nc1ccc(F)cc1F`, the Potency result in assay [1], in assay [2], in [3], in [8], in [10] and in assay [6] was “inactive” in each case. The result in assay [9], in assay [5] and in [7] was inactive.

As for `Cc1ccccc1CCO`, the Potency result in assay [1], in assay [2], in [3], in assay [4], in assay [8] and in assay [6] was “inactive” throughout. In addition, the compound was called inactive in assay [9], in assay [5] and in [7].

As to `CCCCCCCCCC(C)C=O` (configuration not stated), the Potency entry in [1], in assay [2], in assay [3], in assay [8], in assay [10] and in assay [6] was “inactive” throughout. For the same compound, the call in assay [9], in [5] and in assay [7] was inactive.

With `Cc1nc(C)c(C)nc1C`, the Potency result in [1], in [2], in assay [3], in assay [4], in assay [8] and in [6] was “inactive” each time. Moreover, the result in assay [9], in [5] and in assay [7] was inactive.

`O=[N+]([O-])c1ccccc1CCO`: the Potency result in assay [1], in assay [2], in [3], in [8], in assay [10] and in [6] was “inactive” throughout. Moreover, the outcome in [9], in [5] and in assay [7] was inactive.

With `CCn1nc(Cc2ccccc2)cc1C1CCN(C[C@H]2C[C@H](N(C)[C@@H](C(=O)O)C(C)C)C[C@@H]2c2cccc(F)c2)CC1`, the Potency result in assay [1], in assay [2], in assay [3], in [4], in assay [8] and in assay [6] was “inactive” in each case. Also, the outcome in assay [5] and in [7] was inactive.

In the case of `O=C(O)c1cccc(C(=O)O)c1C(=O)O`, the Potency entry in assay [1], in assay [2], in assay [3], in [4], in assay [8] and in assay [6] was “inactive” in each case. Moreover, the outcome in assay [9], in [5] and in assay [7] was inactive.

As for `O=C(OCCCCCOC(=O)c1ccccc1)c1ccccc1`, the Potency entry in assay [1], in assay [2], in [3], in assay [4], in assay [8] and in assay [6] was “inactive” throughout. The call in assay [5] and in assay [7] was inactive.

In the case of `CC(C)(O)C(=O)O`, the Potency result in assay [1], in assay [2], in assay [3], in [4], in assay [8] and in [6] was “inactive” each time. Besides, the result in assay [9], in assay [5] and in assay [7] was inactive.

Consider `CCCCCCCCCCCCN1CCOCC1`, for which the Potency entry in assay [1], in [2], in assay [3], in assay [4], in assay [8] and in [6] was “inactive” each time. Further, the compound was classed as inactive in [9], in [5] and in [7].

As to `CCOc1ccc(NC(C)=O)cc1N`, the Potency result in assay [1], in assay [2], in assay [3], in assay [4], in [8] and in assay [6] was “inactive” throughout. Further, the outcome in [9], in assay [5] and in [7] was inactive.

Regarding `O=C1c2ccccc2C(=O)C1c1ccc2cc(S(=O)(=O)O)cc(S(=O)(=O)O)c2n1`, the Potency entry in assay [1], in assay [2], in assay [3], in assay [8] and in [6] was “inactive” each time. Also, the Potency in assay [4] was 52.5 µM (active). Moreover, the call in assay [9], in [5] and in assay [7] was inactive.
